According to PubChem BioAssay (NCATS):
Records with an inconclusive call do not appear. The source made the active and inactive calls. Calls come from the whole dose curve; as a rule, active = well fitted curve in the direction sought with a large enough effect; inconclusive = small, poorly fitted or top-dose-only effect, or another doubt; inactive = no such curve, though single readings can be large; an effect the other way counts as inactive or inconclusive.

Tests used:
NIH3T3 = experiment: qHTS assay to identify novel small-molecules to repurpose for Merkel cell carcinoma treatment (AID 1296009); conditions: MCC and control cell lines, CellTiter-Glo viability, 72 h; at 44.8 µM (top of the series) unless noted; note: nearly all actives have a fitted effect of over 60% in size
Outline: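 Viability readout: ATP luminescence (CellTiter-Glo) after 72 hr drug exposure at 37 degree celsius. Dose-response format was 8 points for NPC and 11 points for MIPE; data normalized to in-plate controls.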

C33A = experiment: Primary qHTS to identify gynecologic anti-cancer compounds using libraries of approved drugs and bioactive compounds (AID 1345084); conditions: Gynecologic cancer cell panel viability, ATPlite luminescence, 48 h; series mostly up to 57.5 µM; note: % is set by controls: 0 for no effect and ±100 for the full control effect; nearly all actives have a fitted effect of over 55% in size
Outline: (§1)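 Cells, 1,000 per well, plated 16 h, then exposed 48 h at 37 C to compounds. Viability by ATPlite luminescence after 15 min at room temperature.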

CAOV3 = experiment: as above; conditions: Gynecologic cancer cell panel viability, ATPlite luminescence, 48 h; series mostly up to 57.5 µM
Outline: as §1

CASKI = experiment: as above; conditions: Gynecologic cancer cell panel viability, ATPlite luminescence, 48 h; series mostly up to 57.5 µM
Outline: as §1

Es-2 = experiment: as above; conditions: Gynecologic cancer cell panel viability, ATPlite luminescence, 48 h; series mostly up to 57.5 µM
Outline: as §1

HeLa = experiment: as above; conditions: Gynecologic cancer cell panel viability, ATPlite luminescence, 48 h; series mostly up to 57.5 µM
Outline: as §1

Hek293T = experiment: as above; conditions: Gynecologic cancer cell panel viability, ATPlite luminescence, 48 h, control line for the selectivity index; series mostly up to 57.5 µM
Outline: as §1

JEG-3 = experiment: as above; conditions: Gynecologic cancer cell panel viability, ATPlite luminescence, 48 h; series mostly up to 57.5 µM
Outline: as §1

OV90 = experiment: as above; conditions: Gynecologic cancer cell panel viability, ATPlite luminescence, 48 h; series mostly up to 57.5 µM
Outline: as §1

PA-1 = experiment: as above; conditions: Gynecologic cancer cell panel viability, ATPlite luminescence, 48 h; series mostly up to 57.5 µM
Outline: as §1

Tov-21-G = experiment: as above; conditions: Gynecologic cancer cell panel viability, ATPlite luminescence, 48 h; series mostly up to 57.5 µM
Outline: as §1

Tov112D = experiment: as above; conditions: Gynecologic cancer cell panel viability, ATPlite luminescence, 48 h; series mostly up to 57.5 µM
Outline: as §1

SKOV3 = experiment: as above; conditions: Gynecologic cancer cell panel viability, ATPlite luminescence, 48 h; series mostly up to 57.5 µM
Outline: as §1

O=C(O)/C=C/c1ccc(O[C@@H]2O[C@H](CO)[C@@H](O)[C@H](O)[C@H]2O)cc1
inactive: outcome (NIH3T3) | Potency (C33A) | Potency (CAOV3) | outcome (CASKI) | Potency (Es-2) | Potency (HeLa) | Potency (Hek293T) | Potency (JEG-3) | Potency (OV90) | Potency (PA-1) | Potency (Tov-21-G) | Potency (Tov112D)

C[C@@]1(O)[C@H](O)[C@@H](CO)O[C@H]1n1cnc2c(=O)[nH]c(N)nc21
inactive: outcome (NIH3T3) | Potency (C33A) | Potency (CAOV3) | outcome (CASKI) | Potency (Es-2) | Potency (HeLa) | Potency (Hek293T) | Potency (JEG-3) | Potency (OV90) | Potency (PA-1) | Potency (Tov-21-G) | Potency (Tov112D)

O=C(O)Cn1nnc(-c2ccc(CN(CCCCOc3ccc(CN4CCCC4)cc3)CCc3ccccc3)cc2)n1
inactive: outcome (NIH3T3) | Potency (C33A) | Potency (CAOV3) | outcome (CASKI) | Potency (Es-2) | Potency (HeLa) | Potency (Hek293T) | Potency (JEG-3) | Potency (OV90) | Potency (PA-1) | Potency (Tov-21-G) | Potency (Tov112D)

Cc1cc(O[C@@H]2O[C@H](COC(=O)CC(=O)O)[C@@H](O)[C@H](O)[C@H]2O)c(C(C)C)cc1O
inactive: outcome (NIH3T3) inactive [at 17.4 µM] | Potency (C33A) | Potency (CAOV3) | outcome (CASKI) | Potency (Es-2) | Potency (HeLa) | Potency (Hek293T) | Potency (JEG-3) | Potency (OV90) | Potency (PA-1) | Potency (Tov-21-G) | Potency (Tov112D)

COCCN1CCC(C(=O)NO)(S(=O)(=O)c2ccc(Oc3ccc(OC(F)(F)F)cc3)cc2)CC1
inactive: outcome (NIH3T3) | Potency (C33A) | Potency (CAOV3) | outcome (CASKI) | Potency (Es-2) | Potency (HeLa) | Potency (Hek293T) | Potency (JEG-3) | Potency (OV90) | Potency (PA-1) | Potency (Tov-21-G) | Potency (Tov112D)

CNc1nc(C)nc(N[C@H]2CCC[C@@H](C(=O)NCc3ccc(C#N)cc3C(F)(F)F)C2)n1
inactive: outcome (NIH3T3) | Potency (C33A) | Potency (CAOV3) | outcome (CASKI) | Potency (Es-2) | Potency (HeLa) | Potency (Hek293T) | Potency (JEG-3) | Potency (OV90) | Potency (SKOV3) | Potency (Tov-21-G) | Potency (Tov112D)

Cc1onc(-c2ccccc2Cl)c1C(=O)N(C)c1ccc(Cl)cc1
inactive: outcome (NIH3T3) | Potency (C33A) | Potency (CAOV3) | outcome (CASKI) | Potency (Es-2) | Potency (HeLa) | Potency (Hek293T) | Potency (JEG-3) | Potency (OV90) | Potency (SKOV3) | Potency (Tov-21-G) | Potency (Tov112D)

CC1(CO)CC(O)C2(C)CCC3(C)C(=CCC4C5(C=O)CCC(OC6OC(C(=O)O)C(O)C(O)C6OC6OC(C(=O)O)C(O)C(O)C6O)C(C)(C)C5CCC43C)C2C1 (stereo not given)
inactive: outcome (NIH3T3) inactive [at 9.27 µM] | activity change, negative = cytotoxicity (C33A) 4.08% [at 11.6 µM] | activity change, negative = cytotoxicity (CAOV3) 8.53% [at 11.6 µM] | activity change, negative = cytotoxicity (CASKI) 5.93% [at 11.6 µM] | activity change, negative = cytotoxicity (Es-2) 3.36% [at 11.6 µM] | activity change, negative = cytotoxicity (HeLa) 7.21% [at 11.6 µM] | activity change, negative = cytotoxicity (Hek293T) -0.0914% [at 11.6 µM] | activity change, negative = cytotoxicity (JEG-3) 2.3% [at 11.6 µM] | activity change, negative = cytotoxicity (OV90) 0.842% [at 11.6 µM] | activity change, negative = cytotoxicity (Tov-21-G) 10.3% [at 11.6 µM] | activity change, negative = cytotoxicity (Tov112D) 20.1% [at 11.6 µM]

COc1cc(/C=C/CO[C@@H]2O[C@H](CO)[C@@H](O)[C@H](O)[C@H]2O)cc(OC)c1O[C@@H]1O[C@H](CO)[C@@H](O)[C@H](O)[C@H]1O
inactive: outcome (NIH3T3) inactive [at 17.4 µM] | Potency (C33A) | Potency (CAOV3) | outcome (CASKI) | Potency (Es-2) | Potency (HeLa) | Potency (Hek293T) | Potency (JEG-3) | Potency (OV90) | Potency (SKOV3) | Potency (Tov-21-G) | Potency (Tov112D)

COc1c(-c2ccc(O)cc2)cc(OC)c2c1oc1cc(O)c(OC3OC(CO)C(O)C3O)cc12 (stereo not given)
inactive: outcome (NIH3T3) inactive [at 17.4 µM] | Potency (C33A) | Potency (CAOV3) | outcome (CASKI) | Potency (Es-2) | Potency (HeLa) | Potency (Hek293T) | Potency (JEG-3) | Potency (OV90) | Potency (PA-1) | Potency (Tov-21-G) | Potency (Tov112D)

COC(=O)C1=COC(OC2OC(CO)C(O)C(O)C2O)C2C(C)CC(=O)C12O (stereo not given)
inactive: outcome (NIH3T3) inactive [at 17.4 µM] | Potency (C33A) | Potency (CAOV3) | outcome (CASKI) | Potency (Es-2) | Potency (HeLa) | Potency (Hek293T) | Potency (JEG-3) | Potency (OV90) | Potency (SKOV3) | Potency (Tov-21-G) | Potency (Tov112D)

C=CC(C)(O)CCC1C(C)(O)CCC2C(C)(C)CCCC21C (stereo not given)
inactive: outcome (NIH3T3) | Potency (C33A) | Potency (CAOV3) | outcome (CASKI) | Potency (Es-2) | Potency (HeLa) | Potency (Hek293T) | Potency (JEG-3) | Potency (OV90) | Potency (PA-1) | Potency (Tov-21-G) | Potency (Tov112D)

CC(=O)O[C@@H](C[C@@H]1C=C(C)C(=O)O1)[C@H](C)[C@H]1CCC2[C@@]3(C)CC[C@H](O[C@@H]4O[C@H](CO)[C@@H](O)[C@H](O)[C@H]4O[C@@H]4O[C@@H](C)[C@H](O)[C@@H](O)[C@H]4O)C(C)(C)C3CC[C@@]2(C)[C@@]12COC(=O)C2 (stereo not given in full)
inactive: outcome (NIH3T3) inactive [at 9.27 µM] | activity change, negative = cytotoxicity (C33A) 13.5% [at 11.6 µM] | activity change, negative = cytotoxicity (CAOV3) 4.91% [at 11.6 µM] | activity change, negative = cytotoxicity (CASKI) 4.88% [at 11.6 µM] | activity change, negative = cytotoxicity (Es-2) 8.74% [at 11.6 µM] | activity change, negative = cytotoxicity (HeLa) 5.41% [at 11.6 µM] | activity change, negative = cytotoxicity (Hek293T) 15.9% [at 11.6 µM] | activity change, negative = cytotoxicity (JEG-3) -9.52% [at 11.6 µM] | activity change, negative = cytotoxicity (OV90) 15.4% [at 11.6 µM] | activity change, negative = cytotoxicity (SKOV3) 14.4% [at 11.6 µM] | activity change, negative = cytotoxicity (Tov-21-G) 2.35% [at 11.6 µM] | activity change, negative = cytotoxicity (Tov112D) 13.8% [at 11.6 µM]
